# Screens: PubChem BioAssay, National Center for Advancing Translational Sciences (NCATS)
# In the library only some 14% were active in any assay of this set; here they are far more common.
# Pf growth 48h: inhibits P. falciparum growth in the first generation, 48 h. AID 504832. P. falciparum luciferase growth in erythrocytes, 48 h. 5.9% of 310,000 active. Potency, µM (highest dose often 28.7 µM), usual class: inhibitors
#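 Luciferase-expressing parasites in RBCs, 2% Hct / 0.1% parasitemia final; RPMI 1640 + 0.5% Albumax; 37 C, 5% CO2, one generation; luminescence read-out, lower signal = inhibition.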
# HCMV inh: blocks human cytomegalovirus replication | HFF cells, HCMV-luciferase reporter, 72 h; hits give low values | AID 1259415 | activity change, negative = inhibition, % at 57.5 µM | 4.5% of 410,000 active; in the data active = activity change below about -60%; inconclusive = no clear call, values can overlap the other calls; inactive = above about -39%
#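 Cell-based, HFFs, 1000 cells/well, 16 h 37C; cpds in DMSO + HCMV-luc, MOI 1 PFU/cell; 72 h 37C; OneGlo luminescence after 5 min RT; norm. to buffer vs Salinomycin 10uM.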
# Pf growth 96h: inhibits malaria parasite growth, 96 h. AID 504834. Potency, µM (doses to about 28.7 µM), most hits filed as inhibitors. P. falciparum luciferase reporter growth, 96 h. 6.9% of 320,000 active
#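 Compounds incubated with erythrocytes infected by luciferase-expressing P. falciparum (2% hematocrit, 0.05% parasitemia final) for 96 hours, 37 C in 5% CO2. Growth inhibition scored as decreased luciferase luminescence.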
# HCV inh: blocks hepatitis C virus; Huh7.5.1 HCVcc-Cre infection, luciferase reporter, 44 h; Potency, µM (series often up to 41.8 µM), actives largely listed as inhibitors; 3.4% of 340,000 active; AID 651820
#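 After 44 h co-culture of compound, cells and HCVcc-Cre (~0.5 moi), substrate is added for 15 min at room temperature and luciferase measured over 15 sec. Cells were seeded at 1,000/well and pre-cultured 4 h.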
# MARV entry inh: blocks Marburg virus binding to or entry into cells; Marburg virus pseudotyped entry inhibition, cell reporter; Potency, µM (highest dose often 37.8 µM), usual class: inhibitors; 1.8% of 300,000 active; calls by dose curve; tested in HEK293 cells
# Lassa entry inh: inhibitors of Lassa virus binding or cell entry; Lassa virus pseudotype entry inhibition, cell reporter; Potency, µM (highest dose often 37.9 µM), actives largely listed as inhibitors; 1.2% of 300,000 active; calls by dose curve; tested in HEK293 cells; note: nearly all actives have a fitted effect of over 50% in size
# Hits are given with their value; 0 = inactive; ? = inconclusive; - = no result given. Unless noted, calls come from the whole dose curve; as a rule, active = well fitted inhibition curve with a large enough effect; inconclusive = small, poorly fitted or top-dose-only effect, or another doubt; inactive = no such curve, though single readings can be large or run the other way.
SMILES,Pf growth 48h,HCMV inh,Pf growth 96h,HCV inh,MARV entry inh,Lassa entry inh
COc1cccc(/C(O)=C/c2nc3ccc(C(=O)NCCc4cccc(C)c4)cc3[nH]c2=O)c1,8.3µM,0,0,?,?,0
CCc1ccccc1NC(=O)N1CC(C)Sc2ccccc21 (configuration not stated),-,0,-,-,-,0
CCc1ccc(OCC(=O)N(Cc2ccc(C)o2)C2CCS(=O)(=O)C2)cc1 (configuration not stated),-,0,-,-,0,0
CC(=O)N1CCN(CC(=O)Nc2cccc(S(=O)(=O)N3CCCCC3)c2)CC1,-,0,-,0,0,0
COc1ccc(-c2csc3nc(-c4cccnc4)nc(N4CCC(C(N)=O)CC4)c23)cc1OC,0,0,0,0,?,0
C=C(C)C(O)/C=C/c1ccccc1OC (configuration not stated),-,-,-,-,0,-
CCOC(=O)c1ccc(Oc2nc(NC)nc(OC)n2)cc1,13µM,0,0,0,0,0
CCOc1ccc2c(c1)sc(N)[n+]2Cc1cc(C)cc2cccnc12,9.3µM,0,1.9µM,?,?,?
CC1=C(C(=O)N2CCCCCC2)CC(CC(=O)NCCc2ccccn2)C(=O)N1Cc1ccc(F)cc1 (configuration not stated),-,0,-,-,-,-
CC(C)(C)c1ccc(/C=N/NC(=O)Cc2c[nH]c3ccccc23)cc1,0,0,-,?,15µM,?
N#CC(=C1C=CC(=NO)C(Cl)=C1)c1ccccc1,-,-98.1,-,-,-,-
CCOCCCNc1nc2cc(OC)c(OC)cc2c2nc(-c3ccccc3)nn12,-,0,-,-,?,-
OC(c1ccccc1)(c1nc(-c2cc3ccccc3o2)cs1)C(F)(F)F (configuration not stated),-,0,-,-,-,-
COc1ccccc1N(CC(=O)Nc1ccc(C)c(Cl)c1)S(=O)(=O)c1ccc(C)cc1,-,?,-,-,0,?
COc1cc(-c2nc(-c3cccc(C(F)(F)F)c3)no2)cc(OC)c1OC,?,0,12µM,?,?,0
Cc1ccccc1OCC(=O)OCc1cc(=O)n2nc(C3CC3)sc2n1,-,0,-,-,-,0
COc1ccc(-c2nc(CN3CCC(C(=O)NCCCN4CCN(c5ccccc5F)CC4)CC3)c(C)o2)cc1OC,-,-104,-,-,4.5µM,?
COc1ccccc1NS(=O)(=O)c1cc(NC(=O)c2cc(=O)[nH]c3ccccc23)ccc1N1CCOCC1,10.4µM,0,?,25.1µM,-,-
Cc1onc(-c2ccccc2)c1C(=O)NC(=S)NNC(=O)c1ccc(O)cc1O,0,-95,?,?,?,2.5µM
Cc1noc(C)c1C(=O)N1CCC(Cc2ccccc2)CC1,0,0,-,-,0,0
O=C(NC1CCCCCCC1)C1CCN(c2nc3ccccc3o2)CC1,?,-88.1,0,?,?,?
COC(=O)c1sc2cccc(F)c2c1S(=O)(=O)NCc1ccccc1Cl,-,0,-,-,-,?
Cc1cccc(OCC(=O)Nc2ccncc2)c1C,0,-84,0,?,?,?
CC[C@@](C)(NS(=O)(=O)OCC(Cl)(Cl)Cl)c1ccccc1,0,?,0,0,-,-
CN1CCN(c2ccc(N)c(N3CCN(C)CC3)c2)CC1,-,0,-,0,?,0
SMILES,Pf growth 48h,HCMV inh,Pf growth 96h,HCV inh,MARV entry inh,Lassa entry inh
COc1ccc(NC(=O)Cc2c(C)n(C(=O)c3ccc(Cl)cc3)c3ccc(OC)cc23)cc1,?,0,3.29µM,0,?,0
CCOC(=O)Cc1nnc(NC(=O)CSc2ccc(C)cc2)s1,0,0,0,0,0,?
COC(=O)c1c(NC(=O)c2cccc([N+](=O)[O-])c2)sc(C(N)=O)c1C,0,0,0,0,?,?
Cc1cc2n(n1)C(c1cn(-c3ccccc3)nc1C)Nc1ccccc1-2 (configuration not stated),0,0,0,0,0,0
CN(C)c1ccc(C(=O)N(Cc2ccccc2)Cc2ccccc2)cc1,0,0,14.7µM,0,-,-
O=C(NNc1nc2ccc(F)cc2s1)c1cccc(F)c1,?,-81,?,?,11µM,?
COc1cccc(Nc2nc(-c3sc(C)nc3C)cs2)c1,0,0,0,5µM,-,-
COc1ccc(CN(C)Cc2nc3scc(-c4ccccc4)c3c(=O)[nH]2)cc1OC,?,-60.1,?,0,?,0
